The record followed here is PubChem BioAssay AID504333 (National Center for Advancing Translational Sciences (NCATS), 2011).

Screen size: about 360,000 compounds; about 16,000 (4.4%) were called active. Where a call stands in place of a potency, no number is given. Not shown: some 9% with an inconclusive outcome. This is one part of a sample in which actives are shown more often than they occur. The call rests on the fitted dose curve; in most records, active means well fitted inhibition curve with a large enough effect; inconclusive means small, poorly fitted or top-dose-only effect; inactive means no such curve, though single readings can be large or run the other way.
Potency means the concentration at half of the fitted maximal effect.

The target of this assay is Bromodomain adjacent to zinc finger domain protein 2B (Homo sapiens) (UniProt Q9UIF8). The assay is described as follows: qHTS Assay for Inhibitors of BAZ2B. Further: nearly all actives have a fitted effect of over 60% in size. To be noted: AlphaScreen BAZ2B-H3K14Ac peptide displacement; series mostly up to 114 µM. The text has this: BAZ2B (bromodomain adjacent to zinc finger domain, 2B) belongs to a family of ubiquitously expressed bromodomain containing proteins, which biological function has not yet been elucidated. […] The interaction of BAZ2B with ISWI mediated by the BAZ1 motif has recently been described. […] The protocol is based on the AlphaScreen (PerkinElmer) displacement assay developed by NCGC [5], but uses the peptide ligand Biot-H3K14Ac, a high affinity binding partner for BAZ2B, in an AlphaScreen format. Although AlphaScreen has significant advantages with its utility in a variety of epigenetic target assays, the primary screening data provided in this deposition should be used with caution due to the prevalence of screening artifacts. The top compound concentration tested was 110uM in this assay, which increases number of actives and potential artifacts. An AlphaScreen counterscreen is highly recommended to be run against any putative actives to eliminate non-specific artifacts. Alternatively, one can use other AlphaScreen assays in PubChem to filter out promiscuous hits. Eberharter, A. et al. ACF1 improves the effectiveness of nucleosome mobilization by ISWI through PHD-histone contacts. The EMBO journal 23, 4029-4039. 2004. PMID: 15457208 [2] Jones, M.H. et al. A novel family of bromodomain genes. Genomics 63, 40-45. 2000. PMID: 10662543 [3] Yasgar, et al. Compound Management for Quantitative High-Throughput Screening. JALA. 2008 Apr;13(2):79-89. PMID: 18496600 [4] Inglese, et al. Quantitative high-throughput screening: a titration-based approach that efficiently identifies biological activities in large chemical libraries. Proc Natl Acad Sci. 1;103(31):11473-8. 2006. PMID: 16864780 [5] Quinn et al. A chemiluminescence-based method for identification of histone lysine methyltransferase inhibitors. Mol Biosyst 6(5): 782-8. 2010. PMID: 20567762 [6] Baell,Holloway. New substructure filters for removal of pan assay interference compounds (PAINS) from screening libraries and for their exclusion in bioassays. J Med Chem. 53(7):2719-40. 2010. PMID: 20131845 NIH Molecular Libraries Probe Production Network [MLPCN] NIH Chemical Genomics Center [NCGC] Structural Genomics Consortium (SGC) NIH Grant: 5U54 MH084681-02
Bromodomain adjacent to zinc finger domain protein 2B (Homo sapiens), sequence (Q9UIF8 whole entry, looked up, the tested form may be a part): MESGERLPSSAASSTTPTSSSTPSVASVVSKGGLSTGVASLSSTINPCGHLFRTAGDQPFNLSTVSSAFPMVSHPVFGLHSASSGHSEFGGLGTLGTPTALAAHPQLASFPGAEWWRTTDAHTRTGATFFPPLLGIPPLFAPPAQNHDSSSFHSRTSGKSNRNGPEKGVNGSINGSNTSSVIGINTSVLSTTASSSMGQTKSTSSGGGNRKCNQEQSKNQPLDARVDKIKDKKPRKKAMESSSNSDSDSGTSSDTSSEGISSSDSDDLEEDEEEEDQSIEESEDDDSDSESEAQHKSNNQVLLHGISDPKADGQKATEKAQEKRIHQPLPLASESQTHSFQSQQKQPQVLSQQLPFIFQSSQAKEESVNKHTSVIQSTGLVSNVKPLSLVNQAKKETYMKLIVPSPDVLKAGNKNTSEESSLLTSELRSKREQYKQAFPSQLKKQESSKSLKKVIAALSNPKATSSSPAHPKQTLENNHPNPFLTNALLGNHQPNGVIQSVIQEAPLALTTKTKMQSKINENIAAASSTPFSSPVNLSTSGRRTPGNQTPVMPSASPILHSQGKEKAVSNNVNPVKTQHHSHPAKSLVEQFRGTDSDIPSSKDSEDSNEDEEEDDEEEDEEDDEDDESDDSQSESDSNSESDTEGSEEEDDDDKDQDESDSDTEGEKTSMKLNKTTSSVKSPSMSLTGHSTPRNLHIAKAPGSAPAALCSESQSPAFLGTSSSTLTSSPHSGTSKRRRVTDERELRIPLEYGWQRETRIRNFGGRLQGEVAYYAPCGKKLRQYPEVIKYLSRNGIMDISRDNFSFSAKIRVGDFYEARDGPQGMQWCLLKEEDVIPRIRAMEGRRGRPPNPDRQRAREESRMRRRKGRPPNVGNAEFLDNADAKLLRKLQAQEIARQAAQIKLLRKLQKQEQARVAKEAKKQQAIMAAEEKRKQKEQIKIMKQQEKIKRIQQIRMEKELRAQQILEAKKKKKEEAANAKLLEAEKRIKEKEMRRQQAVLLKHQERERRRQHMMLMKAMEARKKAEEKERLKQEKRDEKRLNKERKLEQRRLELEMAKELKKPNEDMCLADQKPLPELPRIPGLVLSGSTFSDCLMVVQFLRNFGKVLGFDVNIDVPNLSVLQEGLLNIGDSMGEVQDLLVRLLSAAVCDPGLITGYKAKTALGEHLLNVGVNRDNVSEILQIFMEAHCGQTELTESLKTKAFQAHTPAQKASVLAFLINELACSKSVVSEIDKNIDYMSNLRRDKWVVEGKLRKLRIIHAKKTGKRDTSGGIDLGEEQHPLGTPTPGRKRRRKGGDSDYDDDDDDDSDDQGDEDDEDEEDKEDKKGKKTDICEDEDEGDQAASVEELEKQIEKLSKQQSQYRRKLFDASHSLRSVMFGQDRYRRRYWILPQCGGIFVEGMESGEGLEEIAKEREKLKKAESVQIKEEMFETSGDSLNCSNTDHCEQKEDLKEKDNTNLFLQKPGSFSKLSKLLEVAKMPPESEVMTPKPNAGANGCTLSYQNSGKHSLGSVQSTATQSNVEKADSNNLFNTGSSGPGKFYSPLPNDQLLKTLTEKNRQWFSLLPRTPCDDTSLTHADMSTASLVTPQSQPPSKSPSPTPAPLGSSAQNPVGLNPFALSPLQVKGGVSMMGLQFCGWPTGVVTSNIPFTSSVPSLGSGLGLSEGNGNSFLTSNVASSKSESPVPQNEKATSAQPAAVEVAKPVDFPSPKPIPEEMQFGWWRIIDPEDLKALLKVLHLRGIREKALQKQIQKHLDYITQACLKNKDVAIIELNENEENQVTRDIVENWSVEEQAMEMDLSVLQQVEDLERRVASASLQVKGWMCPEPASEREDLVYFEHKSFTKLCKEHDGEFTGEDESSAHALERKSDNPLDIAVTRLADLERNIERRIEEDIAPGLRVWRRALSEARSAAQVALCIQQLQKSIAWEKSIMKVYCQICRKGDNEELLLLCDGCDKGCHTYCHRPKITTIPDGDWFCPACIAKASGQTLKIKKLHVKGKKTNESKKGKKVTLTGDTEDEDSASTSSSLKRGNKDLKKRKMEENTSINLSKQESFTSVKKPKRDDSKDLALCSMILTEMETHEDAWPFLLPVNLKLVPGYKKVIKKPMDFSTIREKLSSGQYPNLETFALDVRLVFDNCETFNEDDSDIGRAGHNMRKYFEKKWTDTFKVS
To each well of a 1,536w plate, 2ul of BAZ2B protein (final 50nM) and 1ul biotinylated histone peptide acetylated at Lys14 [b-H3(5-23)K14Ac] (final 50nM) were added in 1x PBS buffer, pH 7.4, containing 0.01% Tween-20, using a nanoliter dispenser. Formation of a protein-peptide complex proceeded at room temperature for 30 min. A Kalypsys pin-tool was employed to transfer 23 nL of library compound solution in DMSO to each well. Following a 30 min incubation of the protein-peptide complex with compounds at room temperature, a mixture of 40 ug/mL each streptavidin-coated donor and nickel chelate acceptor AlphaScreen beads (final 10 ug/mL) were added in a 1ul dispense for a final volume of 4ul. A brief centrifugation followed (1000rpm, 1 min) and were then incubated protected from the light for 20 min at room temperature. Plates were read on an EnVision multilabel plate reader using the 1,536 plate HTS AlphaScreen aperture (excitation time 80 ms, measurement time 240 ms).
On the technique in general: In qHTS, concentration-response curves come from the screen itself.
With `O=C(Cc1ccccc1)N1CCN(C2CCCCCC2)CC1`, the Potency was 50.1 µM (active).

With `O=C(Cn1c(=O)n(CC2CS2)c2ccccc21)N1CCCCC1` (centres undefined), the Potency entry is “inactive”.

For `CCC(=NCc1ccco1)c1c(O)n(Cc2ccccc2)c(=O)[nH]c1=O`, the Potency is 50.1 µM (active).

With `O=c1[nH]c(=O)n(CCc2ccccc2)c(O)c1/C=N/N1CCOCC1`, the Potency result is “inactive”.

As for `COc1ccc(N=Cc2c(O)n(C)c(=O)[nH]c2=O)cc1`, the Potency result is “inactive”.

As to `O=[N+]([O-])c1ccc(C2C3C(c4ccccc4)=NC4(CCCCC4)N32)cc1` (centres undefined), the Potency result is “inactive”.

In the case of `COC(=O)C1=C(c2ccc(Cl)c(C(F)(F)F)c2)C[C@@H]2CC[C@H]1N2C(=O)NC1CC1`, the Potency entry was “inactive”.

For the compound `CN(C)CCN(CC1CCCN(Cc2ccccc2F)C1)C(=O)Cc1ccc(F)c(F)c1` (centres undefined), the Potency result is “inactive”.

In the case of `COc1ccccc1NC(=O)N1C[C@@H]2C[C@@H](C1)c1cccc(=O)n1C2`, the Potency entry was “inactive”.

In the case of `COc1cccc(C(=O)N2C[C@H]3C[C@@H](C2)c2cccc(=O)n2C3)c1`, the Potency result was “inactive”.

With `O=C(COc1ccc2ccccc2c1)N1CCN(Cc2ccncc2)CC1`, the Potency entry is “inactive”.

Consider `COc1ccc(CN2CCN(c3ccccc3F)CC2)c(OC)c1`, for which the Potency is 50.1 µM (active).

On to `O=c1[nH]c(=O)n(-c2ccccc2)c(O)c1C=NC12CN3CN(CN(C3)C1)C2`, for which the Potency result was “inactive”.

Consider `COc1cccc(N2C(=O)NC(=O)/C(=C\c3ccc([N+](=O)[O-])s3)C2=O)c1`, for which the Potency is 31.6 µM (active).

For `COc1ccc(N2C(=O)/C(=C/c3ccco3)C(=O)NC2=S)cc1`, the Potency is 3.55 µM (active).

In the case of `O=c1[nH]c(=O)n(Cc2ccccc2)c(O)c1/C=N/Nc1c(F)c(F)c(F)c(F)c1F`, the Potency entry is “inactive”.

With `O=C(O)COc1ccccc1/C=C1\C(=O)NC(=O)N(CCC2=CCCCC2)C1=O`, the Potency entry was “inactive”.

Turning to `CC(Cc1ccccc1)NCCC(c1ccccc1)c1ccccc1` (centres undefined), the Potency entry was “inactive”.

For `COC(=O)C1=C(c2ccc3ccccc3c2)C[C@@H]2CC[C@H]1N2C(=O)NCCO`, the Potency result was “inactive”.

With `Cc1cc(=O)oc2c(C)c(OCC(=O)N3CCN(Cc4ccc5c(c4)OCO5)CC3)ccc12`, the Potency result was “inactive”.

With `CCCCCn1c(=O)c(C(=O)NCc2ccccc2)c(O)c2ccccc21`, the Potency result is “inactive”.

For the compound `CC1=CC(=Cc2sc3ccccc3[n+]2C)C=C(C)O1`, the Potency result was “inactive”.

With `c1cncc(CNCCc2c[nH]c3ccccc23)c1`, the Potency entry was “inactive”.

For `O=C1NC(=O)N(CCc2ccc(F)cc2)C(=O)/C1=C/C=C/c1ccccc1`, the Potency result was “inactive”.

For `O=C(COC(=O)c1ccccc1)Nc1ccccc1Sc1ccccc1`, the Potency entry is “inactive”.

As to `Cc1cccc(-n2c(O)c(C=NC34CN5CN(CN(C5)C3)C4)c(=O)[nH]c2=O)c1`, the Potency result was “inactive”.

With `O=C(Cc1ccc(Cl)cc1)NCCN1CCN(C(=O)Cc2ccc(Cl)cc2)CC1`, the Potency result is “inactive”.

As for `CC[N+](C)(CC)CCC[n+]1c(-c2ccccc2)c2cc(N)ccc2c2ccc(N)cc21`, the Potency is 44.7 µM (active).

As for `O=c1[nH]c(O)c(C=Nc2cc(F)cc(F)c2)c(=O)[nH]1`, the Potency entry was “inactive”.

For `CCC1(C)CC(CCNCc2ccc(N(C)C)cc2)(c2ccc(F)cc2)CCO1` (centres undefined), the Potency is 35.5 µM (active).

For the compound `C=CCN1C(=O)C2(C(C(=O)OCC)=C(N)Oc3c2c(=O)oc2ccccc32)c2ccccc21` (centres undefined), the Potency result was “inactive”.

As for `O=C(Cc1ccccc1[N+](=O)[O-])N1CCN(Cc2ccc3c(c2)OCO3)CC1`, the Potency entry is “inactive”.

Turning to `Cc1cc(N2C(=O)C3CCCN3C2c2ccc(Cl)c(Cl)c2)no1` (centres undefined), the Potency entry is “inactive”.

As to `O=C(NC(=S)N1C[C@H]2C[C@H](C1)c1cccc(=O)n1C2)c1ccc(F)cc1`, the Potency result is “inactive”.

For the compound `COCCNC(=O)CN1C2CCC1CC(O)(c1cccnc1)C2` (centres undefined), the Potency result is “inactive”.

Take `COc1ccc(-c2nn(CCC#N)cc2C(=O)Nc2ccc(C(C)=O)cc2)cc1`: the Potency entry is “inactive”.

As to `C[C@@H]1CC[C@@]2(OC1)O[C@H]1C[C@H]3[C@@H]4CC=C5C[C@@H](O)[C@H](O)C[C@]5(C)C4CC[C@]3(C)[C@H]1[C@@H]2C` (some centres undefined), the Potency result is “inactive”.

`CN1C2C=C(N(C(=O)c3ccc(Cl)cc3)c3ccccc3)CC1CC2` (centres undefined): the Potency result was “inactive”.

On to `COC(=O)C1=C(c2cccc(OCc3ccccc3)c2)C[C@@H]2CC[C@H]1N2C(=O)NCc1ccc(Br)cc1`, for which the Potency result is “inactive”.

Take `COC(=O)C1=C(c2ccc(Cl)c(C(F)(F)F)c2)C[C@@H]2CC[C@H]1N2C(=O)NC(C)C`: the Potency entry was “inactive”.

Regarding `Cc1ccccc1NC(=O)COC(=O)c1cc(C)n(C2CC2)c1C`, the Potency entry is “inactive”.

As for `O=c1[nH]c(CN2CC=C(c3ccccc3)CC2)nc2scc(-c3cccs3)c12`, the Potency result was “inactive”.

With `O=c1[nH]c(=O)n(CCc2ccc(F)cc2)c(O)c1/C=N/N1CCCCC1`, the Potency result was “inactive”.

Turning to `COc1cccc(OC)c1C(=O)NC(=S)N1C[C@H]2C[C@H](C1)c1cccc(=O)n1C2`, the Potency entry is “inactive”.

On to `COC(=O)C1=C(c2cccc(OCc3ccccc3)c2)C[C@@H]2CC[C@H]1N2C(=O)NNCc1ccccc1`, for which the Potency result was “inactive”.

As to `CCCCC(=O)N/N=C/c1c(O)n(CC)c(=S)n(CC)c1=O`, the Potency entry was “inactive”.

For the compound `COc1ccc(CNCCc2ccc3c(c2)OCO3)c(OC)c1OC`, the Potency was 50.1 µM (active).

Turning to `O=C(N/N=C/c1c(O)n(Cc2ccccc2)c(=O)[nH]c1=O)c1ccccc1`, the Potency was 50.1 µM (active).

Regarding `COc1ccc(C(=O)C2CN(C)CC2C(=O)c2ccc(OC)cc2)cc1` (centres undefined), the Potency result is “inactive”.

Take `C=CCn1c(O)c(/C=N/N2CCOCC2)c(=O)[nH]c1=S`: the Potency entry was “inactive”.

In the case of `COC(=O)C1=C(c2ccc(-c3ccccc3)c(F)c2)C[C@@H]2CC[C@H]1N2C(=O)NCc1ccc(F)cc1`, the Potency entry is “inactive”.

As to `COC(=O)C1=C(c2ccc(F)cc2OCc2ccccc2)C[C@@H]2CC[C@H]1N2C(=O)NCc1ccc2[nH]ccc2c1`, the Potency result is “inactive”.

Take `CN1CCC(OC(=O)c2cccc(F)c2)CC1`: the Potency result was “inactive”.

Turning to `COC(=O)C1=C(c2c(C)noc2C)C[C@@H]2CC[C@H]1N2C(=O)NCc1ccc2c(c1)OCO2`, the Potency entry is “inactive”.

`CCC(=NCCc1ccccc1)c1c(O)n(C2CCCCC2)c(=O)[nH]c1=O`: the Potency result was “inactive”.

As for `CCOc1cc(N2CCOCC2)c(OCC)cc1NC(=O)C1=NN(c2cccc(C)c2)C(=O)CC1`, the Potency was 8.91 µM (active).

On to `Cn1cc(C(=O)OCC(=O)N2CCCC2)c2ccccc21`, for which the Potency entry was “inactive”.

In the case of `CCOC(=O)c1c(C)c(C(=O)N2CCC3(CC2)OCCO3)c(C)n1CC`, the Potency result was “inactive”.

`COc1ccccc1CN1CCN(C(=O)Cc2ccccc2)CC1`: the Potency was 50.1 µM (active).

On to `Fc1ccc(N2CCN(Cc3ccc4c(c3)OCO4)CC2)cc1`, for which the Potency is 56.2 µM (active).

As for `CNC(=O)O/N=C(\N)Cc1csc2ccccc12`, the Potency result was “inactive”.

With `CCCCC(=O)N/N=C/c1c(O)n(CCC2=CCCCC2)c(=O)[nH]c1=O`, the Potency is 79.4 µM (active).

Turning to `C/C(CCc1c[nH]c2ccccc12)=N\O`, the Potency result was “inactive”.

On to `COc1ccc(C2N3CC(C)(C)CN23)cc1` (centres undefined), for which the Potency entry is “inactive”.
